Measured values as given in PubChem BioAssay (NCI).
The panel holds about 79,000 compounds, 15% with a hit somewhere; the sample as a whole holds those more often. No stated cut-off is given here; in the data, active means growth inhibition above about 70%; inactive means the rest.

Legend:
[1] = NCI Yeast Anticancer Drug Screen. Data for the rad50 strain (AID 155);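 further: 0% = growth of vehicle-only cultures of the same strain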; conditions: S. cerevisiae rad50 strain growth inhibition; at 50.0 µM; active compounds read high
Outline: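 Relative growth inhibition (compound vs vehicle) was measured in yeast with a defined repair-gene alteration.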

[2] = NCI Yeast Anticancer Drug Screen. Data for the mec2-1 strain (AID 157); conditions: S. cerevisiae mec2-1 strain, at 50.0 µM, active compounds read high
Outline: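 Mutant yeast (mec2-1) grown with compound; growth inhibition relative to vehicle control reported.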

[3] = NCI Yeast Anticancer Drug Screen. Data for the sgs1 mgt1 strain (AID 161);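 further: 0% = growth of cultures given vehicle only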; conditions: S. cerevisiae sgs1 mgt1 strain, at 50.0 µM, active compounds read high
Outline: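 Yeast cells carrying a defined DNA-repair defect were exposed to test compounds. Growth inhibition was measured relative to vehicle-treated controls.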

[4] = NCI Yeast Anticancer Drug Screen. Data for the cln2 rad14 strain (AID 165);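 further: 0% = growth equal to vehicle treated cultures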; conditions: S. cerevisiae cln2 rad14 strain, at 50.0 µM, active compounds read high
Outline: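 Readout is yeast growth inhibition versus vehicle-treated controls, using a strain with cln2 and rad14 alterations exposed to compound.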

[5] = NCI Yeast Anticancer Drug Screen. Data for the bub3 strain (AID 167); conditions: S. cerevisiae bub3 mutant strain, at 50.0 µM, active compounds read high
Outline: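 Screening used yeast with an engineered genetic alteration affecting cell cycle control. Compound-exposed cultures were compared with vehicle cultures, and reduced growth was taken as inhibition.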

[6] = NCI Yeast Anticancer Drug Screen. Data for the mlh1 rad18 strain (AID 175); conditions: S. cerevisiae mlh1 rad18 strain growth inhibition; at 50.0 µM; active compounds read high
Outline: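 Genetically defined yeast (DNA repair-deficient) exposed to compounds; growth inhibition determined relative to vehicle.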

Measured: growth inhibition

C=CCC(=S)NCCc1c[nH]c2ccccc12
inactive: [1] -12.2% | [2] 2.4% | [3] -5.5% | [4] 2.55% | [5] 11.8% | [6] -18.9%

CCOC(=O)c1c(C(=O)OC)nc2n1-c1ccccc1OC2
inactive: [1] -16.2% | [2] -36.1% | [3] -14.4% | [4] -17.8% | [5] -17.4% | [6] -0.7%

CC(C)CC(NC(=O)CCCCCl)C(=O)O (centres undefined)
inactive: [1] -1.85% | [2] -4.65% | [3] 0.25% | [4] 2.75% | [5] -3.4% | [6] 6.05%

NC(=O)c1[nH]cnc1N
inactive: [1] 12.6% | [2] 24.9% | [3] 10.4% | [4] 4% | [5] 23.9% | [6] -58.5%

C[Si](C)(Cl)c1ccccc1
inactive: [1] -47.6% | [2] -27.4% | [3] -11.7% | [4] 17.4% | [5] -23.6% | [6] -18.4%

COC1=CC(=O)c2ccccc2C1(CCC=C(C)C)C1=NC(C)(C)CO1 (centres undefined)
inactive: [1] -27% | [2] -11.6% | [3] 7.75% | [4] 5.65% | [5] -8.6% | [6] -11.6%

O=C(O)CC1C(=O)OC2C3COC(=O)c4cc(O)c(O)c(O)c4-c4c(cc(O)c(O)c4O)C(=O)OC2C(OC(=O)c2cc(O)c(O)c4c2C1C(O)C(=O)O4)C(OC(=O)c1cc(O)c(O)c(O)c1)O3 (centres undefined)
inactive: [1] 24.4% | [2] 2.8% | [3] 22.4% | [4] 5.15% | [5] 35.5% | [6] -6.15%

Cc1ccc(S(=O)(=O)Nc2ccccc2)cc1
inactive: [1] 18% | [2] -27.9% | [3] 21% | [4] -20.2% | [5] 3.8% | [6] 37.3%

Cc1ccc(C(C)C)cc1NC=O
inactive: [1] -6.55% | [2] -13.3% | [3] -20.1% | [4] 0.05% | [5] -2.6% | [6] 5.4%

Cc1ccc(-c2cc(O)c3nc4ccccc4n3c2)cc1
inactive: [1] -36.4% | [2] -10.1% | [3] -31.4% | [4] -22.9% | [5] -18.5% | [6] -24.1%

Cc1ccc(CNC(=S)Nc2ccc(F)cc2)c(C)c1
inactive: [1] -7.6% | [2] 30.1% | [3] 30.4% | [4] -24.7% | [5] 46.1% | [6] 27.4%

CC1(C)CCCC/C1=N\O
inactive: [1] 5.5% | [2] 24.2% | [3] 3.8% | [4] 24.4% | [5] 23.2% | [6] 3.3%

BrCCOc1ccccc1
inactive: [1] 19.4% | [2] 8% | [3] -28.6% | [4] -29.5% | [5] -8.3% | [6] -25.5%

CNCCC(=O)c1ccccc1
inactive: [1] -20.9% | [2] -14.3% | [3] -14.4% | [4] -64.8% | [5] -17.6% | [6] 2.25%

CC(=O)O[C@@H]1CC[C@@]2(C)C(=O)C34C[C@@]5(C)C([C@@H](C)CCCC(C)C)CCC5(C)[C@](O)(O3)C(=O)[C@H]4C2C1(C)C (some centres undefined)
inactive: [1] 18.4% | [2] 24.6% | [3] 11.5% | [4] 1.8% | [5] -0.05% | [6] 27.1%

CN(C)C=N[C@@H](C(=O)O)c1ccccc1
inactive: [1] -8.85% | [2] -19.1% | [3] -11.4% | [4] 8.8% | [5] -4.95% | [6] 9.8%

O=C(NC1CCCCC1)C(c1ccccc1)c1ccccc1
inactive: [1] 8.85% | [2] -3.3% | [3] 0.4% | [4] -18.7% | [5] 1.85% | [6] -10.9%

N#CC(=O)Nc1ccc(F)cc1
inactive: [1] -58.3% | [2] -2.35% | [3] -6.15% | [4] -8% | [5] 1.9% | [6] 3.2%

CC(=O)Cc1ccc([N+](=O)[O-])cc1
inactive: [1] -0.1% | [2] -9.25% | [3] -15.9% | [4] -41.7% | [5] 4.15% | [6] 12.2%

CC(=O)Nc1cnc2c(nc3cc(C)ccn32)c1C
inactive: [1] -5% | [2] -9.1% | [3] -19.9% | [4] -9.55% | [5] -0.7% | [6] -10.2%

Cc1cccc(Cl)c1NC(=O)c1cccc([N+](=O)[O-])c1
inactive: [1] 0.15% | [2] 40.6% | [3] 22.9% | [4] -7.95% | [5] 32.4% | [6] 46.4%

O=S(=O)([O-])Sn1c(-c2ccccc2)c[n+]2ccccc12
inactive: [1] 11.8% | [2] 5.55% | [3] 13.9% | [4] 14.2% | [5] 12.1% | [6] 10.8%

O=C1OC(/C=C/c2ccccc2)=NC/1=C\c1ccc(Cl)cc1
inactive: [1] 23.4% | [2] 14.1% | [3] 23.6% | [4] 13.7% | [5] 7.15% | [6] 10.2%

NC(=O)C(C1=CCCCC1)c1ccccc1 (centres undefined)
inactive: [1] 3.25% | [2] -1.3% | [3] 2.1% | [4] 3.15% | [5] 1.95% | [6] 0.9%

O=C(COc1ccc(Cl)c(Cl)c1)NCc1cccc(Cl)c1
inactive: [1] 6.1% | [2] -8.65% | [3] -1.7% | [4] -2.85% | [5] 36.4% | [6] 30.9%

CCC(=O)c1cc(-c2cc(C(=O)CC)[nH]n2)n[nH]1
inactive: [1] -27.5% | [2] 3.95% | [3] -5.7% | [4] -18.4% | [5] 2.15% | [6] 3.85%

Cn1c(=O)[nH]c2c(-c3ccccc3)n[nH]c2c1=O
inactive: [1] 11.3% | [2] -1.65% | [3] 3.5% | [4] -45.5% | [5] 1.4% | [6] 4.3%

OCc1ccccc1CN1CCCC1
inactive: [1] 8.65% | [2] 1.15% | [3] 17.8% | [4] -40.1% | [5] 8.1% | [6] -14.3%

CNC(C#N)c1ccco1 (centres undefined)
inactive: [1] 11.3% | [2] -17.2% | [3] 16% | [4] 8.4% | [5] 13.4% | [6] 22.1%

COc1ccc(-n2c(N)c(C#N)c(C#N)c2-c2ccccc2)cc1
inactive: [1] 7.85% | [2] 8.6% | [3] -16.6% | [4] -4.95% | [5] -6.25% | [6] -49.1%

O=C(Nc1ccccc1)Oc1ccccc1C1CCCCC1
inactive: [1] 26.8% | [2] 2.4% | [3] 6% | [4] 16.8% | [5] -18.9% | [6] -20%

CCOC(=O)CNCc1cccc(C)c1
inactive: [1] -1.45% | [2] -10.2% | [3] -19.1% | [4] -82.8% | [5] 0.6% | [6] 1.95%

CC(=O)Oc1cc2c(c3ccc4ccccc4c13)CCc1ccccc1-2
inactive: [1] 11.8% | [2] -11.7% | [3] 10.1% | [4] 10.2% | [5] 0.1% | [6] 4.9%

O=S1(=O)OCCOS(=O)(=O)C1(F)Br
inactive: [1] -38.4% | [2] -4.7% | [3] -19.6% | [4] -8% | [5] -20.6% | [6] -29.8%
